# Screening data (PubChem)
# VDR inh = inhibitors of human vitamin D receptor; P11473; VDR-SRC2-3 peptide fluorescence polarization, 2 h; Potency, µM, hits mostly inhibitors; 400,000 compounds, 0.93% hits
#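 Signal is fluorescence polarization, reporting how far test compounds block the interaction of VDR with the SRC2-3 coregulator peptide after a 2 h room-temperature incubation.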
# EPAC2 ag = agonists of human EPAC2 (RAPGEF4) | Q8WZA2 | EPAC2 activation, biochemical qHTS; response scale: 100% = 6.5 mM cAMP response | Potency, µM (top dose mostly 154 µM), actives largely listed as activators | 360,000 compounds, 0.079% hits | AID 720711; also: nearly all actives have a fitted effect of over 50% in size
#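 Compounds were titrated in qHTS against a Rap1B-BODIPY-GDP (250 nM) complex with EPAC2 (100 nM) and GDP (50 uM). BODIPY-GDP release tracked at 480/540 nm over 30 min at room temperature, normalized to 6.5 mM cAMP.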
# EPAC1 antag = blocks human EPAC1 exchange factor | 360,000 compounds, 0.14% hits | AID 720709 | Potency, µM (highest dose often 115 µM), actives largely listed as inhibitors | EPAC1 GEF assay, Rap1b-BODIPY-GDP exchange fluorescence | O95398; also: nearly all actives have a fitted effect of over 50% in size
# EPAC2 antagonist = EPAC2 (human) antagonism. EPAC2 GEF exchange of Rap1B-BODIPY-GDP, fluorescence. Potency, µM (titrated, usually from 114 µM), actives largely listed as inhibitors. 360,000 compounds, 0.18% hits. Q8WZA2; also: nearly all actives have a fitted effect of over 45% in size
# EPAC1 agonist = agonists of human EPAC1; O95398; EPAC1 agonist qHTS, biochemical assay; response scale: 100% = response to 6.5 mM cAMP; Potency, µM (highest dose often 154 µM), usual class: activators; 360,000 compounds, 0.073% hits; also: nearly all actives have a fitted effect of over 60% in size
#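 Multi-concentration qHTS readout: loss of Rap1B-bound BODIPY-GDP fluorescence driven by 100 nM EPAC1 with excess GDP (50 uM), monitored kinetically at room temperature; agonist response expressed relative to 6.5 mM cAMP.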
# USP1-UAF1 inh = inhibitors of human USP1/UAF1 deubiquitinase. Potency, µM (doses to about 57.1 µM), hits mostly inhibitors. 390,000 compounds, 0.23% hits. recombinant USP1/UAF1, Ub-Rhodamine cleavage fluorescence. O94782; also: nearly all actives have a fitted effect of over 60% in size
# Target sequence (O94782 whole entry, looked up): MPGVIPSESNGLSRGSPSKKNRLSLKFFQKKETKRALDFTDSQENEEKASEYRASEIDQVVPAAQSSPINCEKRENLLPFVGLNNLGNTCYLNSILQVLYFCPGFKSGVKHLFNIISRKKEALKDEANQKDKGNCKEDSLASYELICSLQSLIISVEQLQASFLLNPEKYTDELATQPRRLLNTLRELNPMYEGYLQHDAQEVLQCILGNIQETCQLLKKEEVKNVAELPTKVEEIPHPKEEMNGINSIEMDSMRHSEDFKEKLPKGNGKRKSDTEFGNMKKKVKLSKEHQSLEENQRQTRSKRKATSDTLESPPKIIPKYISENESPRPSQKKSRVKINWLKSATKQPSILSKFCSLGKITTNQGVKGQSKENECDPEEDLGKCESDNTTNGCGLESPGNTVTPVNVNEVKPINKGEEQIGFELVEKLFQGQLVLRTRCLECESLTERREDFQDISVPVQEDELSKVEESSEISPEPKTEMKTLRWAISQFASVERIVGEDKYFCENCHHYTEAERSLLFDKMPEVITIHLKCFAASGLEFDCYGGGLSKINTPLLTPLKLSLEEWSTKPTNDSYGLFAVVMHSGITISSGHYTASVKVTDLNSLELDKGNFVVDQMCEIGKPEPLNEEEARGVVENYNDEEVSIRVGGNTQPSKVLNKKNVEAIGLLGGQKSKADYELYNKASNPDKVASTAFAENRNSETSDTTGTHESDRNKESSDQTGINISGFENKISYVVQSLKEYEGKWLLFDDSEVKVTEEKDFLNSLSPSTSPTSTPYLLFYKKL
#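 High-throughput fluorogenic screen: 1nM USP1/UAF1 complex, Ub-Rho substrate 150nM final, 50mM HEPES pH 7.8 with 0.5mM EDTA, 0.1 mg/ml BSA, 1mM TCEP and 0.01% Tween-20.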
# Hits are given with their value; . = inactive; ? = inconclusive; / = not tested or not shown; ! = a repeat was not active. Shown are actives, neighbours in structure and some others; about 1.2% of the full set was active somewhere. Calls follow the shape of the dose curve; as a rule, active = well fitted curve in the direction sought with a large enough effect; inconclusive = small, poorly fitted or top-dose-only effect, or another doubt; inactive = no such curve, though single readings can be large; an effect the other way counts as inactive or inconclusive.
SMILES,VDR inh,EPAC2 ag,EPAC1 antag,EPAC2 antagonist,EPAC1 agonist,USP1-UAF1 inh
COc1ccc(NC(=O)CCS(=O)(=O)c2ccc3c(c2)n(C)c(=O)c(=O)n3C)cc1Cl,.,/,/,/,/,.
Nc1nc(-c2nn(Cc3ccccc3F)c3ncccc23)ncc1C1CC1,.,/,/,/,/,/
CCOCC(=O)Nc1nnc(COc2ccc(Cl)cc2)s1,79µM,.,.,.,.,.
CC(C)/C=C1\CC/C(=C\c2cccnc2)C1=O,.,.,.,.,.,.
O=S(=O)(O)c1ccc(NN=Cc2ccccc2O)cc1,.,.,.,22µM,.,.
CC1=CC2=C(C=O)C(=O)C(C)(O)C(O)C2=CO1 (stereo unspecified),/,.,?,50µM,.,.
COC1=C(OC)C(=O)C(CCCCCCCCCCO)=C(C)C1=O,45µM,/,/,/,/,/
O=C(O)/C=C/c1ccc(O)cc1,.,.,.,.,.,.
O=C(O)c1ccccc1OS(=O)(=O)O,.,/,/,/,/,/
CN1CCc2c(sc3c2C(=O)NC(c2ccccc2)N3)C1 (stereo unspecified),70.8µM,.,.,.,.,?
COc1ccc(/C=C2/C(=O)N(c3ccccc3)N=C2C)cc1OC,.,.,.,.,.,.
O=C(NCc1cc(C(F)(F)F)ccc1Cl)c1cccc2c1C(=O)c1ccc(N3CCOCC3)cc1S2(=O)=O,.,.,?,.,.,.
CC(C)CCn1c(=O)c2sccc2n2c(CCCC(=O)NC3CCC(C)CC3)nnc12 (stereo unspecified),.,/,/,/,/,.
COC(=O)C(C)N1C(=O)S/C(=C\c2ccc(-c3ccc(C(=O)O)cc3C)o2)C1=O (stereo unspecified),22.4µM,.,.,.,.,.
C=C1CCN(C(C)C(=O)OCc2cccc(C)c2)S(=O)(=O)c2ccccc21 (stereo unspecified),.,/,/,/,/,/
Cc1ccc(SCCC(=O)N(C)C)cc1,.,.,.,.,.,.
O=[N+]([O-])c1cc(S(=O)(=O)N2CCCC2)ccc1NN=C1CCCCC1,.,.,.,.,.,.
COc1ccc(C(=O)NCCSc2ccccc2)cc1OC,35µM,.,.,.,.,.
N#C/C(=C(/O)CSc1ccccn1)c1nc2ccccc2s1,.,.,.,.,.,.
COc1ccc(C(=O)/C=C/c2ccccc2)c(O)c1,?,.,?,.,.,.
CN(Cc1ccco1)c1nc(-c2cccnc2)nc2ccccc12,32µM,/,/,/,/,/
COc1ccccc1-n1ncc2c(=O)[nH]c(SCC(=O)Nc3ccc(Cl)cc3)nc21,.,/,/,/,/,?
O=C1/C(=C/c2cccnc2)CC/C1=C\c1cccnc1,.,.,.,.,.,.
CNc1snc(C)c1C(=O)OCC(=O)Nc1ccc(C)cc1F,.,.,.,.,56µM,.
CCCCN1C(=O)c2[nH]nc(-c3ccccc3O)c2C1c1ccc(OCc2ccccc2)cc1 (stereo unspecified),.,/,/,/,/,.
SMILES,VDR inh,EPAC2 ag,EPAC1 antag,EPAC2 antagonist,EPAC1 agonist,USP1-UAF1 inh
CO[C@H]1/C=C/O[C@@]2(C)Oc3c(C)c(O)c4c(O)c(c5c(c4c3C2=O)NC2(CCN(CC(C)C)CC2)N=5)=NC(=O)/C(C)=C\C=C\[C@H](C)[C@H](O)[C@@H](C)[C@@H](O)[C@@H](C)[C@H](OC(C)=O)[C@@H]1C,39.8µM!,.,.,.,.,?
COc1ccc(NC(=O)c2cc(S(=O)(=O)N3CCCCCC3)cn2C)cc1Cl,.,/,/,/,/,.
O=C(CCNc1ccc(Br)cc1)c1cccc([N+](=O)[O-])c1,89µM,.,.,.,.,.
Cc1ccc(O)c(CNc2ccc(S(=O)(=O)Nc3nccs3)cc2)c1,.,.,.,22.4µM,.,.
C=CCOC(=O)C(=O)/C=C/c1csc2ccccc12,44.7µM,.,.,.,.,.
Cc1nn(C)cc1/C=N/NC(=S)Nc1ccccc1,89µM,.,.,.,.,.
NC1=C(Cl)C(=O)c2ccc(S(N)(=O)=O)cc2C1=O,.,.,?,?,.,1.26µM
O=C(Nc1ccc2c(c1)Cc1ccccc1-2)c1ccco1,.,.,.,.,.,.
O=c1c(-c2cc(O)c(O)c(O)c2)coc2cc(O)c(O)c(O)c12,14.1µM,/,/,/,/,/
Cc1ccccc1N1C(S)=C(C#N)C(=O)NC12CCCCC2,32µM,.,.,.,.,.
CN(C)CCCNCC(=O)c1c(-c2ccccc2)n(C)c2ccccc12,79µM,.,.,.,.,.
O=C(O)c1ccc(-c2ccc(/C=N/Nc3ccc([N+](=O)[O-])cc3)o2)cc1,.,.,.,.,.,13µM
O=C(NCCc1ccccc1)c1cc(-c2ccccc2)nc2n[nH]c(-c3ccccc3)c12,.,/,/,/,/,.
COc1ccc(C(=O)C(CN2CCOCC2)c2ccccc2)cc1 (stereo unspecified),.,.,.,.,.,.
CC1=C(C(=O)Nc2ccccc2)C(c2ccccn2)n2nc(SCc3ccccc3)nc2N1 (stereo unspecified),.,/,/,/,/,.
CC12CCC=CC1C(c1ccc(F)c(/C=C/c3ccccc3)c1)N(Cc1ccccc1)C2=O (stereo unspecified),.,/,/,/,/,/
O=C(O)c1c2ccccc2cc2ccccc12,.,/,/,/,/,/
O=C(CSc1nnc(-c2cccs2)n1Cc1ccco1)Nc1ccc2c(c1)OCO2,.,7.94µM,.,.,.,.
CCCCNC(=O)Cn1c(SCc2cccc(C)c2)nc2ccncc21,.,/,/,/,/,/
